The source made the active and inactive calls. The calls were made as follows: active = hit-call score of the fitted dose curve at least 0.9, where 1 is the maximum; inactive = score below 0.9.

Read-out in assay [1]: Transforming growth factor beta 1 (TGFb1), TGFB1 (gene 7040)
Description: BSK_KF3CT_TGFb1: BioMAP Diversity Plus: KF3CT Assay for Transforming growth factor beta 1 (TGFb1) Biomarker Activity (AID 2283072). As to conditions: primary human keratinocytes with fibroblasts; actives raise or lower the signal. The method, boiled down: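 Primary human skin cells (keratinocytes, foreskin fibroblasts) were co-cultured, exposed to test chemical and sampled at 24 h. TGF-b1 levels were measured by ELISA and fitted bidirectionally relative to DMSO.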

Read-out in assay [2]: C-C motif chemokine 2 (Homo sapiens) (UniProt P13500)
The assay is described as follows: BSK_KF3CT_MCP1: BioMAP Diversity Plus: KF3CT Assay for Monocyte Chemoattractant Protein 1 (MCP1/CCL2) Biomarker Activity (AID 2283073). As to conditions: primary human keratinocytes with fibroblasts; actives raise or lower the signal. The method in brief:
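Biomarker MCP-1 is measured by ELISA in primary human keratinocytes co-cultured with foreskin fibroblasts, 24 h after chemical treatment; DMSO serves as the negative control and activity baseline.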

Read-out in assay [3]: Matrix Metallopeptidase 9 (MMP9), MMP9 (gene 4318)
The assay is described as follows: BSK_KF3CT_MMP9: BioMAP Diversity Plus: KF3CT Assay for Matrix Metallopeptidase 9 (MMP9) Biomarker Activity (AID 2283074).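 As to AC50: MMP9 protein level quantified by ELISA in the co-culture.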 The settings on record: primary human keratinocytes with fibroblasts; actives raise or lower the signal. The method in brief: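 Human keratinocyte/foreskin fibroblast co-culture; compound added; 24 h; MMP-9 by ELISA; bidirectional fit vs DMSO baseline.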

Read-out in assay [4]: urokinase plasminogen activator (uPA), PLAU (gene 5328)
Description: BSK_KF3CT_uPA: BioMAP Diversity Plus: KF3CT Assay for urokinase plasminogen activator (uPA) Biomarker Activity (AID 2283075). The settings on record: primary human keratinocytes with fibroblasts; actives raise or lower the signal. The method, boiled down:
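ELISA readout of uPA, analyzed for signal gain or loss relative to DMSO, from a human primary keratinocyte–foreskin fibroblast co-culture measured 24 h after chemical treatment.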

Read-out in assay [5]: CD40, CD40 (gene 958)
The assay is described as follows: BSK_LPS_CD40: BioMAP Diversity Plus: LPS Assay for CD40 Biomarker Activity (AID 2283076). The settings on record: primary human HUVEC with PBMC; actives raise or lower the signal. The method in brief: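 Using a multiplexed primary human co-culture (umbilical vein endothelium plus PBMC), CD40 was read by ELISA 24 h after dosing, with cytotoxicity tracked by sulforhodamine B staining of parallel cultures and activity fitted bidirectionally versus DMSO.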

Read-out in assay [6]: E-selectin (Homo sapiens) (UniProt P16581)
Description: BSK_LPS_Eselectin: BioMAP Diversity Plus: LPS Assay for Eselectin Biomarker Activity (AID 2283077). As to conditions: primary human HUVEC with PBMC; actives raise or lower the signal. The method, boiled down:
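Dose chemical onto LPS-driven HUVEC/PBMC co-culture; after 24 h, run ELISA for E-selectin; fit up- and down-going responses relative to DMSO control.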

Read-out in assay [7]: Interleukin-8 (IL8), CXCL8 (gene 3576)
The assay is described as follows: BSK_LPS_IL8: BioMAP Diversity Plus: LPS Assay for Interleukin-8 (IL8) Biomarker Activity (AID 2283078). The settings on record: primary human HUVEC with PBMC; actives raise or lower the signal. The method in brief: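 In this LPS system, chemical-treated human umbilical vein endothelium/PBMC co-cultures were harvested at 24 h for IL-8 ELISA.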

Assay [8] in a line: BSK_LPS_SRB: Viability Assessment in the BioMAP Diversity Plus: LPS Assay (AID 2283079).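 Also: total protein by sulforhodamine B absorbance as a cytotoxicity measure; measured one day after compound addition; fitted in both directions against DMSO so loss or gain of signal counts.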 As to conditions: primary human HUVEC with PBMC. The method, boiled down: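 Cytotoxicity endpoint in human endothelial–PBMC co-culture: 24 h exposure, then SRB (0.1%) staining, 560 nm read.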
Read-out in assay [9]: Interleukin-1 alpha (IL1a), IL1A (gene 3552)
The assay is described as follows: BSK_LPS_IL1a: BioMAP Diversity Plus: LPS Assay for Interleukin-1 alpha (IL1a) Biomarker Activity (AID 2283080). As to conditions: primary human HUVEC with PBMC; actives raise or lower the signal. The method, boiled down:
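Primary human HUVEC and PBMC co-culture stimulated with LPS is dosed and harvested at 24 h. Both increases and decreases in ELISA-measured IL-1a are scored relative to DMSO.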

Read-out in assay [10]: Monocyte Chemoattractant Protein-1 (MCP1), CCL2 (gene 6347)
Description: BSK_LPS_MCP1: BioMAP Diversity Plus: LPS Assay for Monocyte Chemoattractant Protein-1 (MCP1) Biomarker Activity (AID 2283081).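 As to AC50: secreted MCP-1 protein quantified by ELISA in culture supernatant.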 As to conditions: primary human HUVEC with PBMC; actives raise or lower the signal. The method in brief: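 Values derive from bidirectional fitting against DMSO of ELISA-measured MCP-1 in a human primary endothelial and mononuclear cell co-culture, 24 h after chemical addition under LPS activation.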

Assay [11] in a line: BSK_LPS_PGE2: BioMAP Diversity Plus: LPS Assay for Prostaglandin E2 (PGE2) Biomarker Activity (AID 2283082).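 As to AC50: secreted prostaglandin E2 measured by ELISA in LPS-stimulated co-culture.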 The settings on record: primary human HUVEC with PBMC; actives raise or lower the signal. The method in brief: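 LPS-activated HUVEC/PBMC co-culture; cmpd dosed, 24 h; PGE2 by ELISA; bidirectional fit vs DMSO; SRB (0.1%, TCA-fixed, 560 nm) in parallel plates for overt cytotox.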

Read-out in assay [12]: Macrophage colony-stimulating factor (MCSF), CSF1 (gene 1435)
Description: BSK_LPS_MCSF: BioMAP Diversity Plus: LPS Assay for Macrophage colony-stimulating factor (MCSF) Biomarker Activity (AID 2283083). The settings on record: primary human HUVEC with PBMC; actives raise or lower the signal. The method, boiled down:
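Bidirectional fit versus DMSO of ELISA-measured M-CSF in co-cultured human umbilical vein endothelial cells and PBMC, sampled 24 h after dosing.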

Read-out in assay [13]: Tissue Factor, F3 (gene 2152)
The assay is described as follows: BSK_LPS_TissueFactor: BioMAP Diversity Plus: LPS Assay for Tissue Factor Biomarker Activity (AID 2283084). The settings on record: primary human HUVEC with PBMC; actives raise or lower the signal. The method, boiled down:
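Read-out: CD142 ELISA, 24 h. System: LPS-driven human endothelial/PBMC co-culture. Analysis: up- or down-signal fitted against DMSO.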

Read-out in assay [14]: Tumor necrosis factor (Homo sapiens) (UniProt P01375)
The assay is described as follows: BSK_LPS_TNFa: BioMAP Diversity Plus: LPS Assay for Tumour Necrosis Factor alpha (TNFa) Biomarker Activity (AID 2283085). The settings on record: primary human HUVEC with PBMC; actives raise or lower the signal. The method, boiled down: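 Read-out is ELISA of TNFa in primary human endothelial cell–PBMC co-cultures at 24 h after compound. Activity in either direction was fitted against DMSO.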

Read-out in assay [15]: Vascular cell adhesion molecule 1 (VCAM1), VCAM1 (gene 7412)
Description: BSK_LPS_VCAM1: BioMAP Diversity Plus: LPS Assay for Vascular cell adhesion molecule 1 (VCAM1) Biomarker Activity (AID 2283086). As to conditions: primary human HUVEC with PBMC; actives raise or lower the signal. The method in brief: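 HUVEC + PBMC co-culture, LPS system; compound 24 h; VCAM-1 by ELISA; bidirectional fit vs DMSO control; parallel SRB (0.1%, TCA-fixed, 560 nm) for cytotoxicity.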

Read-out in assay [16]: CD38, CD38 (gene 952)
Description: BSK_SAg_CD38: BioMAP Diversity Plus: SAg Assay for CD38 Biomarker Activity (AID 2283087). As to conditions: primary human HUVEC with PBMC; actives raise or lower the signal. The method, boiled down: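 Human HUVEC plus PBMC co-culture stimulated with superantigen; CD38 measured by ELISA 24 h after chemical dosing. Fluorescence read-out, bidirectional fit against DMSO; cytotoxicity tracked in parallel by SRB and Alamar Blue.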

Read-out in assay [17]: CD40, CD40 (gene 958)
The assay is described as follows: BSK_SAg_CD40: BioMAP Diversity Plus: SAg Assay for CD40 Biomarker Activity (AID 2283088). The settings on record: primary human HUVEC with PBMC; actives raise or lower the signal. The method in brief:
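Endpoint derived by fitting increases or decreases versus DMSO controls. CD40 is detected by fluorescence ELISA in a human vascular co-culture of endothelium and PBMC at 24 h.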

Read-out in assay [18]: CD69, CD69 (gene 969)
The assay is described as follows: BSK_SAg_CD69: BioMAP Diversity Plus: SAg Assay for CD69 Biomarker Activity (AID 2283089).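 As to AC50: cell surface CD69 protein quantified by ELISA with fluorescence detection.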 As to conditions: primary human HUVEC with PBMC; actives raise or lower the signal. The method, boiled down:
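ELISA, fluorescence read-out: CD69 on human umbilical vein endothelial cell + PBMC co-culture, 24 h post-dosing. Gain or loss of signal fitted bidirectionally against DMSO baseline.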

Read-out in assay [19]: Monocyte Chemoattractant Protein-1 (MCP1), CCL2 (gene 6347)
The assay is described as follows: BSK_SAg_MCP1: BioMAP Diversity Plus: SAg Assay for Monocyte Chemoattractant Protein-1 (MCP1) Biomarker Activity (AID 2283090). The settings on record: primary human HUVEC with PBMC; actives raise or lower the signal. The method, boiled down:
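MCP-1 levels in the endothelial–PBMC SAg co-culture were quantified by ELISA at 24 h post-dosing; both increases and decreases versus DMSO scored. Cytotoxicity monitored by SRB total protein in parallel cultures.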

Read-out in assay [20]: E-selectin (Homo sapiens) (UniProt P16581)
The assay is described as follows: BSK_SAg_Eselectin: BioMAP Diversity Plus: SAg Assay for Eselectin Biomarker Activity (AID 2283091). As to conditions: primary human HUVEC with PBMC; actives raise or lower the signal. The method in brief:
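Endpoint values derive from bidirectional fitting relative to DMSO, using ELISA-measured E-selectin in a human vascular co-culture (umbilical vein endothelium plus PBMC) sampled 24 h after dosing.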

Sequence of E-selectin (Homo sapiens) (P16581 whole entry, looked up): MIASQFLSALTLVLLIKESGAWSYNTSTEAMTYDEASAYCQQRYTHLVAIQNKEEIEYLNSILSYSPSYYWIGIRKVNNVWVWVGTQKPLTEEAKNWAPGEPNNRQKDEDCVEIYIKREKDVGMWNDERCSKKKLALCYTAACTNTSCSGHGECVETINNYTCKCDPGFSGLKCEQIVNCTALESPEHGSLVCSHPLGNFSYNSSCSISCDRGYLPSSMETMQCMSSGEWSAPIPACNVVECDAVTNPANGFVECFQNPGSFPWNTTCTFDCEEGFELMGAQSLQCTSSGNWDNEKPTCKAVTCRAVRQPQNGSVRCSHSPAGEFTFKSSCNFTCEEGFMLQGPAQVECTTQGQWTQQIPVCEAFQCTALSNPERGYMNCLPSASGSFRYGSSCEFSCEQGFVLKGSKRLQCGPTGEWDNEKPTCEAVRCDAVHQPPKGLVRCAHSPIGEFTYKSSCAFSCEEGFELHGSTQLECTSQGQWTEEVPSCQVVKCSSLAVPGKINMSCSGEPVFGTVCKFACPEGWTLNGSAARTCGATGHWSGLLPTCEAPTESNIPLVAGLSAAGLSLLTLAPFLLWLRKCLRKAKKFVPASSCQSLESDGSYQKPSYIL
Sequence of Tumor necrosis factor (Homo sapiens) (P01375 whole entry, looked up): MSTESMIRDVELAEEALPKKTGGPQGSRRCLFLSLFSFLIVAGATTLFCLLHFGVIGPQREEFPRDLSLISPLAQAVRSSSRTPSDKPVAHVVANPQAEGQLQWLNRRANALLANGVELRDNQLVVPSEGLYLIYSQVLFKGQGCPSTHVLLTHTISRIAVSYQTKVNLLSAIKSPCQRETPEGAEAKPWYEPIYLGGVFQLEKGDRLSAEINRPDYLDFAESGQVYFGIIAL

One may read the AC50 as the concentration giving half of the maximal activity seen. In the case of `CC(=O)NC1(c2cccc(F)c2)CCN(CC[C@@]2(c3ccc(Cl)c(Cl)c3)CN(c3ccccc3)C(=O)CO2)CC1`, the result in assay [1], in assay [2], in assay [5], in assay [6], in assay [11] and in [12] was inactive. Besides, the outcome in assay [13] and in [14] was inactive. The AC50 is 25.8 µM (active) in assay [3]; 27 µM (active) in assay [4]; 4.23 µM (active) in assay [7]; 12.8 µM (active) in [8]; 24.9 µM (active) in assay [9]; 16.6 µM (active) in assay [10]. Besides, the AC50 was 16.6 µM (active) in [15]; 26.7 µM (active) in assay [16]; 30.5 µM (active) in [17]; 25.2 µM (active) in [18]; 27.5 µM (active) in assay [19].
As to `CC(O)CO` (configuration not stated), the outcome in assay [1], in assay [2], in [3], in assay [4], in assay [5] and in [6] was inactive. Further, the result in assay [7], in assay [8], in [9], in assay [10], in assay [11] and in assay [12] was inactive. Besides, the result in assay [13], in assay [14], in [15], in assay [16], in [17] and in assay [18] was inactive. The outcome in assay [19] and in [20] was inactive.
For `CCCCCCCCCCCCc1ccccc1S(=O)(=O)O`, the AC50 is 12.4 µM (active) in assay [1], 24.3 µM (active) in assay [2], 12 µM (active) in assay [3] and 28 µM (active) in [4]. In addition, the result in assay [5], in assay [6], in assay [7], in assay [8], in assay [9] and in assay [10] was inactive. Also, the result in assay [11], in assay [12], in [13], in assay [14], in assay [15] and in assay [16] was inactive. Moreover, the result in [17], in [18], in assay [19] and in assay [20] was inactive.
Regarding `CC(C)(C)c1ccc(O)c(C(C)(C)C)c1`, the AC50 in assay [1] is 8.63 µM (active); in assay [2], 13.4 µM (active); in assay [3], 9.23 µM (active); in assay [4], 11.3 µM (active); in assay [5] it was 14 µM (active); in assay [6], 13.3 µM (active). In addition, the AC50 was 26.6 µM (active) in assay [7]; 17.7 µM (active) in assay [8]; 14.4 µM (active) in assay [9]; 26.7 µM (active) in assay [10]; 16.9 µM (active) in assay [11]; 13.4 µM (active) in assay [12]. Also, the AC50 in assay [13] was 20 µM (active); in assay [14] it was 13.2 µM (active); in [15], 19.4 µM (active); in [16], 14.5 µM (active); in [17], 20 µM (active); in assay [18], 24.8 µM (active). For the same compound, the AC50 in [19] is 23.6 µM (active); in assay [20], 11.9 µM (active).
With `CCCCCCCCC(=O)O`, the result in assay [1], in [2], in assay [3], in assay [4], in [5] and in assay [6] was inactive. Further, the result in assay [7], in assay [8], in assay [9], in assay [10], in [11] and in [12] was inactive. The outcome in [13], in [14], in [15], in assay [16], in [17] and in assay [19] was inactive.

These data come from PubChem BioAssay (EPA / NIEHS).
